Laboratory results taken from article PMC5540273 (PLoS ONE, 2017).

Tests used:
Details in all cases: concentration: 1 μM, replicates: in singlicate; n = 1
RIPK4 = tested on: RIPK4
RIPK5 = tested on: RIPK5
ROCK1 = tested on: ROCK1
ROCK2 = tested on: ROCK2
ROS1 = tested on: ROS1
[1] = tested on: RPS6KA4(Kin.Dom.1-N-terminal)
[2] = tested on: RPS6KA4(Kin.Dom.2-C-terminal)
[3] = tested on: RPS6KA5(Kin.Dom.1-N-terminal)
[4] = tested on: RPS6KA5(Kin.Dom.2-C-terminal)
[5] = tested on: T1, RSK1(Kin.Dom.1-N-terminal)
T1 construct: gene RPS6KA1

[6] = tested on: T2, RSK1(Kin.Dom.2-C-terminal)
T2 construct: gene RPS6KA1

[7] = tested on: T3, RSK2(Kin.Dom.1-N-terminal)
T3 construct: gene RPS6KA3

[8] = tested on: T4, RSK2(Kin.Dom.2-C-terminal)
T4 construct: gene RPS6KA3

[9] = tested on: T5, RSK3(Kin.Dom.1-N-terminal)
T5 construct: gene RPS6KA2

[10] = tested on: T6, RSK3(Kin.Dom.2-C-terminal)
T6 construct: gene RPS6KA2

[11] = tested on: T7, RSK4(Kin.Dom.1-N-terminal)
T7 construct: gene RPS6KA6

[12] = tested on: T8, RSK4(Kin.Dom.2-C-terminal)
T8 construct: gene RPS6KA6

S6K1 = tested on: S6K1
SBK1 = tested on: SBK1
SGK2 = tested on: SGK2
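Note: KINOMEscan kinase panel screen.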

Row | Structure (SMILES) | %Inh (RIPK4) [%] | %Inh (RIPK5) [%] | %Inh (ROCK1) [%] | %Inh (ROCK2) [%] | %Inh (ROS1) [%] | %Inh [1] [%] | %Inh [2] [%] | %Inh [3] [%] | %Inh [4] [%] | %Inh [5] [%] | %Inh [6] [%] | %Inh [7] [%] | %Inh [8] [%] | %Inh [9] [%] | %Inh [10] [%] | %Inh [11] [%] | %Inh [12] [%] | %Inh (S6K1) [%] | %Inh (SBK1) [%] | %Inh (SGK2) [%]
1 | Cc1c(Cn2c3ccccc3n3c(=O)cc(N4CCOCC4)nc23)cccc1C(F)(F)F [GSK2306394] | 3 | 0 | 0 | 4 | 0 | 13 | 0 | 15 | 0 | 0 | 0 | 4 | 30 | 5 | 1 | 0 | 11 | 0 | 9 | 0
2 | NS(=O)(=O)c1cccc(N/C=C2\C(=O)Nc3ccc(S(=O)(=O)Cc4c(Cl)cccc4Cl)cc32)c1 [GSK398099] | 14 | 0 | 0 | 2 | 0 | 2 | 0 | 0 | 0 | 11 | 100 | 6 | 0 | 10 | 0 | 0 | 2 | 0 | 21 | 8
3 | CC[C@@H]1CO[C@H](C(=O)Nc2ccccc2)CN1c1cc(-c2ccc3c(N)n[nH]c3c2)nc(NC)n1 [GSK2376236] | 0 | 8 | – | 52 | 24 | 10 | 0 | 28 | 23 | 7 | 31 | 0 | 2 | 26 | 16 | 0 | 7 | 0 | 0 | 0
4 | Fc1ccc(-c2nc3n(c2-c2ccncc2)CCS3)cc1 [GI98581] | 0 | 0 | 11 | 0 | 3 | 35 | 0 | 10 | 0 | 0 | 22 | 1 | 7 | 18 | 11 | 0 | 88 | 33 | 21 | 6
5 | Cn1cncc1-c1cc2c(Nc3ccc(OCc4ccccc4)cc3)ncnc2cn1 [GW281179] | 8 | 0 | 82 | 74 | 13 | 9 | 0 | 11 | 0 | 30 | 0 | 0 | 0 | 3 | 0 | 0 | 9 | 3 | 36 | 10
6 | CS(=O)(=O)CCNCc1nc(-c2ccc3ncnc(Nc4ccc5c(cnn5Cc5ccccc5)c4)c3c2)cs1.Cl.Cl [GW569716] | 3 | 0 | 47 | 33 | 0 | 23 | 0 | 9 | 7 | 8 | 0 | 0 | 0 | 0 | 4 | 0 | 5 | 5 | 0 | 7
7 | CS(=O)(=O)Cc1ccc(Nc2nccc(-c3c(-c4cccc(NC(=O)C5CCCCC5)c4)nn4ncccc34)n2)cc1 [GSK350559] | 44 | 39 | 37 | 21 | 21 | 0 | 35 | 0 | 16 | 11 | 33 | 13 | 11 | 12 | 0 | 17 | 9 | 24 | 34 | 40
8 | CNc1cc(-c2ccc3c(N)n[nH]c3c2)nc(N)n1 [GSK2224810] | 64 | 0 | – | 29 | 17 | 0 | 15 | 0 | 35 | 2 | 26 | 14 | 0 | 1 | 0 | 37 | 37 | 0 | 7 | 0
9 | c1ccc(-c2ccnc3[nH]ccc23)cc1 [SB-693578] | 28 | 7 | 90 | 88 | 0 | 0 | 8 | 5 | 26 | 28 | 0 | 30 | 27 | 0 | 0 | 29 | 17 | 26 | 17 | 4
10 | CC(=O)c1c(C)c2cnc(Nc3ccn(C)n3)nc2n(C2CCCC2)c1=O | 0 | 0 | 0 | 0 | 4 | 0 | 0 | 0 | 3 | 0 | 4 | 0 | 0 | 0 | 0 | 0 | 0 | 0 | 0 | 0
11 | O=C(Nc1n[nH]c2nc(-c3ccco3)c(Br)cc12)C1CCN(Cc2ccccc2)C1.O=C(O)[C@H](O)[C@@H](O)C(=O)O (stereo not drawn) [SB-742034] | 17 | 29 | 0 | 0 | 5 | 11 | 12 | 0 | 16 | 17 | 0 | 35 | 0 | 6 | 0 | 16 | 12 | 23 | 19 | 27
12 | COc1ccc(Nc2nccc(N3CCC(NC(=O)C(C)c4ccc(Cl)cc4)CC3)n2)cc1 (stereo not drawn) [GSK1379812] | 0 | 0 | 15 | 16 | 40 | 19 | 0 | 3 | 42 | 2 | 0 | 21 | 99.4 | 5 | 3 | 0 | 0 | 0 | 6 | 0
13 | CN1c2ccc(-c3ccc(C(N)=O)cc3)cc2-c2[nH]ncc2S1(=O)=O | 0 | 0 | 0 | 11 | 0 | 17 | 26 | 0 | 0 | 0 | 47 | 17 | 35 | 0 | 41 | 0 | 38 | 0 | 0 | 8
14 | O=c1cc(N2CCOCC2)nc2n(Cc3cccc(Cl)c3Cl)c3ccccc3n12 [GSK2299009] | 16 | 0 | 10 | 0 | 38 | 24 | 0 | 16 | 2 | 31 | 5 | 19 | 53 | 4 | 0 | 0 | 5 | 14 | 28 | 37
15 | COc1cccc(CNC(=O)NC2CCN(c3ccnc(Nc4ccc(F)cc4)n3)C2)c1 (stereo not drawn) [GSK1379723] | 20 | 10 | 0 | 0 | 0 | 0 | 0 | 7 | 36 | 2 | 0 | 9 | 28 | 0 | 0 | 0 | 6 | 0 | 22 | 8
16 | Cc1ccccc1-c1cc(-c2c[nH]nc2-c2ccccn2)ccn1 [GW680061] | 0 | 0 | 0 | 3 | 0 | 5 | 0 | 4 | 0 | 5 | 14 | 10 | 15 | 2 | 0 | 0 | 22 | 2 | 0 | 0
